# According to PubChem BioAssay:
# Records with an inconclusive call do not appear. Activity calls are given as the source filed them. Unless noted, the rule behind the calls is not given here.
# Legend:
# [1] = biological target: Pantothenate synthetase (Mycobacterium tuberculosis (strain ATCC 25618 / H37Rv)) (UniProt P9WIL5); assay: Coupled enzyme confirmation of inhibitors against recombinant Mtb PanC (AID 375); settings: coupled enzyme assay; at 10 µM, stronger effect = higher value;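 note: 0% = full reaction with vehicle and 100% = no enzyme background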
# Chain of Pantothenate synthetase (Mycobacterium tuberculosis (strain ATCC 25618 / H37Rv)) (P9WIL5 whole entry, looked up): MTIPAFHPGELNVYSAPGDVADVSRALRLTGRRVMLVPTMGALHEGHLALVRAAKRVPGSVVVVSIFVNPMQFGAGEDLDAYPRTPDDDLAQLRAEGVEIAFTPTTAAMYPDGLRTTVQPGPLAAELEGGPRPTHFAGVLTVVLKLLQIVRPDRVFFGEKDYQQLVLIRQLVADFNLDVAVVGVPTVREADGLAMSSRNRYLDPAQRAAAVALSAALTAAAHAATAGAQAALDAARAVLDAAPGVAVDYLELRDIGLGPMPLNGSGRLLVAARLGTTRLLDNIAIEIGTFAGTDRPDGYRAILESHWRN
# [2] = reduced viability of SK-BR-3 breast cancer cells – cell-based, 24 h, human, pilot screen (AID 572;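 active = viability at or below 10% of carrier control in both of two separate runs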;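 note: compound exposure lasted between 18 and 24 h rather than exactly 24 h; 100% = carrier-treated control wells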); settings: SK-BR-3 viability, CellTiter-Glo luminescence, at 10 µM, stronger effect = lower value
# [3] = HUVEC growth inhibition – cell-based, human, primary screen (AID 575;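 active = viability at or below 30% in both replicate assays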;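 note: 100% = median of untreated cell wells with 0.1% DMSO on each plate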); settings: HUVEC proliferation, CellTiter-Glo luminescence, 72 h; at 10 µM; stronger effect = lower value
# [4] = H69AR cell proliferation blockers – human, duplicate replicates, primary screen (AID 580;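 active = viability at or under a set limit in both replicates, limit being median viability minus 3 SD, cut at about 48% in these data, passing the limit was not always enough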;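 note: 100% = mean luminescence of untreated wells and 0% = no signal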); settings: H69AR lung tumor cells viability, ATP luminescence, 72 h; at 10 µM; stronger effect = lower value
# [5] = MRP1 drug-resistance reversers in H69AR cells – cell-based, doxorubicin co-treatment, pilot screen (AID 601;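 active = viability loss from added drug above about 55%, and viability with drug at most 40%, in both replicates, limit read from the data, passing the limit was not always enough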); settings: CellTiter-Glo, 72 h, at 10 µM; for differential viability (reversal): stronger effect = higher value
# [6] = yeast transport mutant growth inhibition pilot in 384-well plates, post-Golgi transport modulator project (AID 636; in the data active = inhibition above about 31%); settings: absorbance 615 nm, about 18 h, stronger effect = higher value
# [7] = growth suppression of yeast trafficking mutant, preliminary HTS, modulators of trafficking downstream of Golgi apparatus project, 1536-format plate, OD 615 nm (AID 637; in the data active = inhibition above about 30%); settings: yeast transport mutant growth, absorbance 615 nm, 18 h; stronger effect = higher value
# [8] = S. cerevisiae growth inhibition in permissive medium (OD615), pilot counter-assay for S. cerevisiae lifespan shortening project, permissive growth control (AID 705;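 active = growth inhibition above 25% in both replicates, a cutoff set 3 SD above the mean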); settings: OD615, 24 h, at 10 µM, stronger effect = higher value
# [9] = S. cerevisiae growth inhibition in restrictive medium, OD615, pilot screen, restrictive growth control, yeast lifespan reduction project (AID 706;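 active = growth inhibition above a set limit, 3 SD over mean compound inhibition, in both replicates, cut at about 43% in these data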;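 note: modified DeaD lifespan yeast strain shifted to restrictive glucose medium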); settings: OD615, 48 h, at 10 µM, stronger effect = higher value
# [10] = doxorubicin toxicity protection in MRP-1 cells – H69AR cells, CellTiter-Glo, duplicate, MRP-1 activator project, pilot screen (AID 807;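 active = viability increase at or above a cutoff of the median across tested compounds plus 3 SD, cut at about 8.5% in these data, passing the limit was not always enough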;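 note: compound pretreatment 18-22 h then 72 h combined with doxorubicin; 0% = doxorubicin alone and 100% = vehicle without doxorubicin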); settings: H69AR viability with doxorubicin, CellTiter-Glo luminescence; at 10 µM; stronger effect = higher value
# [11] = viability of HCT116 without oncogenic beta-catenin – human colon tumor cells, pilot screen (AID 823;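 active = cell viability at or below a set limit in both duplicate runs, the limit being the all-compound median minus 4 SD, cut at about 23% in these data, passing the limit was not always enough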;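 note: 0% = wells killed by 20 µM Hyamine and 100% = untreated DMSO cell wells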); settings: HCT116 beta-catenin knockout viability, CellTiter-Glo, 60 h; at 10 µM; stronger effect = lower value
# [12] = RAM pathway blockade in budding yeast – dse1pr::URA3 reporter, 5-FOA selection, pilot screen (AID 869;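 active = inhibition over a set limit, the all-compound mean plus 3 SD, in both replicate runs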;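 note: 0% = DMSO wells with no growth and 100% = 10 µM 1-NA-PP1 with full growth; RAM network block rescues cells from 5-FOA so hits raise OD615 growth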); settings: S. cerevisiae dse1pr::URA3 5-FOA growth, OD615, 2 d, at 10 µM, stronger effect = higher value
# [13] = viability of PTEN-null HCT116 cells – cell-based, HCT116 clonal line, CellTiter-Glo, pilot screen (AID 824;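 active = viability at or below 27.92% in each of two runs, the all-compound median minus 4 SD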;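 note: 0% = 20 µM Hyamine control and 100% = vehicle cell control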); settings: HCT116 PTEN-deleted viability, 60 h, at 10 µM, stronger effect = lower value
# [14] = H69AR cells + 2 uM doxorubicin, measured here: viability with 2 uM doxorubicin, stronger effect = lower value
# [15] = H69AR cells, compound alone cytotoxicity
Structure (SMILES),inhibition [1],viability [2],viability [3],viability [4],differential viability (reversal) ([5]; H69AR cells + 2 uM doxorubicin),"viability [5, 14] [%]","viability [5, 15] [%]",inhibition [6],inhibition [7],growth inhibition [8],growth inhibition [9],viability increase [10],viability [11],inhibition [12],viability [13]
CCOc1cccc(N2C(=O)CC(=O)NC2=O)c1,0% (inactive),124% (inactive),107% (inactive),94.5% (inactive),-2.27% (inactive),96.8,94.5,-2.6% (inactive),-8.55% (inactive),–,–,–,–,–,–
Cc1cccc(C2=NCC(=O)N(CC(=O)NCc3ccco3)c3sc4c(c32)CCCC4)c1,8% (inactive),102% (inactive),–,–,-28.5% (inactive),84.4,55.9,-6.49% (inactive),4.6% (inactive),–,–,–,–,–,–
Cc1ccc2c(c1)[C@@H]1CN(C)CC[C@@H]1N2C(=O)Nc1cccc(C(F)(F)F)c1,9% (inactive),–,–,69.9% (inactive),-8.21% (inactive),78.1,69.9,1.45% (inactive),1.15% (inactive),–,–,–,–,–,–
Cc1ccc2nc(N3CCN(C)CC3)[nH]c2c1,0% (inactive),111% (inactive),90.4% (inactive),93.6% (inactive),2.07% (inactive),91.5,93.6,1.64% (inactive),-1.13% (inactive),–,–,–,–,–,–
CNCC(O)c1ccc(O)cc1 (stereo unspecified),0% (inactive),120% (inactive),95.6% (inactive),102% (inactive),15.7% (inactive),85.9,102,-1.82% (inactive),8.83% (inactive),–,–,–,–,–,–
O=C(Cn1cc(C(=O)c2ccccc2)c2ccccc21)NCc1ccco1,2% (inactive),–,47.3% (inactive),22.6% (active),-47.2% (inactive),69.8,22.6,2.47% (inactive),6.51% (inactive),–,–,–,–,–,–
CCCC(C)(COC(N)=O)COC(=O)NC(C)C (stereo unspecified),0% (inactive),88% (inactive),86.4% (inactive),100% (inactive),-3.16% (inactive),103,100,-1.69% (inactive),4.17% (inactive),–,–,–,–,–,–
CC1(C)CC(=O)C=C(NCCN2CCN(C(=O)Cc3ccc(Cl)cc3)CC2)C1,2% (inactive),–,109% (inactive),92.4% (inactive),-3.5% (inactive),95.9,92.4,-0.79% (inactive),-2.06% (inactive),–,–,–,–,–,–
COP(=O)(OC)C(O)C(Cl)(Cl)Cl (stereo unspecified),0% (inactive),122% (inactive),95.5% (inactive),82.6% (inactive),-3.13% (inactive),85.7,82.6,-1.56% (inactive),-3.83% (inactive),–,–,–,–,–,–
CCC(C)NC(=O)c1c(N)n(CC2CCCO2)c2nc3ccccc3nc12 (stereo unspecified),0% (inactive),93% (inactive),53.4% (inactive),–,-8.02% (inactive),61.5,53.4,-0.4% (inactive),4.92% (inactive),–,–,–,–,–,–
CN(C)CCN=Cc1c(O)n(-c2cccc3ccccc23)c(=O)[nH]c1=O,6% (inactive),–,103% (inactive),105% (inactive),11.9% (inactive),92.8,105,-5.87% (inactive),1.9% (inactive),–,–,–,–,–,–
O=c1[nH]c2ccccc2n1CCCN1CCC(n2c(=O)[nH]c3cc(Cl)ccc32)CC1,0% (inactive),91% (inactive),97.8% (inactive),76% (inactive),-6.47% (inactive),82.5,76,-2.47% (inactive),-0.17% (inactive),–,–,–,–,–,–
CCOC(=O)C(C)Oc1cc(C)cc2oc(=O)c3c(c12)CCCC3 (stereo unspecified),–,–,–,–,–,–,–,–,–,-9.51% (inactive),-2.87% (inactive),-4.65% (inactive),70.3% (inactive),1.43% (inactive),–
Cc1ccc(Cn2c(C)c3cnn(CC(=O)N4CCC5(CC4)OCCO5)c(=O)c3c2C)cc1,0% (inactive),97% (inactive),98% (inactive),–,-46.2% (inactive),100,53.8,-0.81% (inactive),-1.09% (inactive),–,–,–,–,–,–
Cc1ccccc1-n1c(O)c(C=NCCN2CCOCC2)c(=O)[nH]c1=O,2% (inactive),–,97.6% (inactive),92.4% (inactive),-3.12% (inactive),95.5,92.4,-5.87% (inactive),-8.41% (inactive),–,–,–,–,–,–
COc1ccc(CCn2c(O)c(C=NCCCN(C)C)c(=O)[nH]c2=O)cc1OC,0% (inactive),–,103% (inactive),98.1% (inactive),3.64% (inactive),94.5,98.1,-4% (inactive),-1.59% (inactive),–,–,–,–,–,–
CN1C(=O)CN=C(c2ccc(Cl)cc2)c2cc(Cl)ccc21,0% (inactive),84% (inactive),61.8% (inactive),84.8% (inactive),0.31% (inactive),84.5,84.8,0.39% (inactive),4.17% (inactive),–,–,–,–,–,–
CCCC(=O)OCC[N+](C)(C)C,0% (inactive),83% (inactive),93.4% (inactive),101% (inactive),-4.88% (inactive),106,101,1.04% (inactive),40.7% (active),–,–,–,–,–,–

Structure (SMILES),inhibition [1],viability [2],viability [3],viability [4],differential viability (reversal) ([5]; H69AR cells + 2 uM doxorubicin),"viability [5, 14] [%]","viability [5, 15] [%]",inhibition [6],inhibition [7],growth inhibition [8],growth inhibition [9],viability increase [10],viability [11],inhibition [12],viability [13]
CNCCc1c[nH]c2ccccc12,0% (inactive),127% (inactive),85.9% (inactive),84.5% (inactive),-20.1% (inactive),105,84.5,-0.39% (inactive),12% (inactive),–,–,–,–,–,–
O=c1[nH]c2ccccc2n1C1CCN(CCCC(c2ccc(F)cc2)c2ccc(F)cc2)CC1,5% (inactive),–,2.55% (active),–,-0.46% (inactive),1.62,1.16,–,–,–,–,–,–,–,–
CN1[C@@H]2CC[C@H]1CC(OC(=O)C1C=Nc3ccccc31)C2 (stereo partly specified),4% (inactive),86% (inactive),82.4% (inactive),83.3% (inactive),-14.3% (inactive),97.7,83.3,3.25% (inactive),0.5% (inactive),–,–,–,–,–,–
O=C1c2ccccc2C(=O)N1Cc1nc2ccccc2c(=O)n1-c1ccc(Br)cn1,–,–,–,–,–,–,–,–,–,-8.78% (inactive),-3.02% (inactive),0.3% (inactive),98.4% (inactive),1.44% (inactive),99.3% (inactive)
O=C(CN1CCN(Cc2cccc(Cl)c2)C1=O)N1CCC2(CC1)OCCO2,2% (inactive),–,87.6% (inactive),89.5% (inactive),-2.12% (inactive),91.7,89.5,-3.12% (inactive),-2.7% (inactive),–,–,–,–,–,–
CCCNC(=O)c1c(N)n(Cc2ccc3c(c2)OCO3)c2nc3ccccc3nc12,0% (inactive),102% (inactive),21.8% (active),43.8% (active),6.99% (inactive),36.8,43.8,-3.2% (inactive),0.66% (inactive),–,–,–,–,–,–
C[C@H]1CCCC(=O)CCCCCc2cc(O)cc(O)c2C(=O)O1,2% (inactive),107% (inactive),–,87.3% (inactive),-23% (inactive),110,87.3,0.26% (inactive),-1.83% (inactive),–,–,–,–,–,–
CC(NC(C)(C)C)C(=O)c1cccc(Cl)c1 (stereo unspecified),0% (inactive),87% (inactive),74.8% (inactive),99.5% (inactive),4.02% (inactive),95.5,99.5,-1.17% (inactive),1.67% (inactive),–,–,–,–,–,–
OC(CNC1CCCCC1)c1ccccc1 (stereo unspecified),7% (inactive),104% (inactive),111% (inactive),98% (inactive),12.3% (inactive),85.7,98,-2.67% (inactive),-2.55% (inactive),–,–,–,–,–,–
CCCCN1C(=O)NC(=O)C2(Cc3c(nc4c(C)cccn4c3=O)N3CCc4ccccc4C32)C1=O (stereo unspecified),3% (inactive),111% (inactive),–,–,-19.7% (inactive),75.6,55.8,3.56% (inactive),10.5% (inactive),–,–,–,–,–,–
O=c1[nH]c(=O)n(Cc2ccc(F)cc2)c(O)c1C=NCCCN1CCOCC1,0% (inactive),–,96% (inactive),95.5% (inactive),3.54% (inactive),91.9,95.5,-1.6% (inactive),-2.22% (inactive),–,–,–,–,–,–
CN1C[C@H](CNC(=O)OCc2ccccc2)C[C@@H]2c3cccc4c3c(cn4C)C[C@H]21,4% (inactive),–,2.42% (active),66.3% (inactive),1.09% (inactive),65.2,66.3,–,–,–,–,–,–,–,–
CCOC(=O)c1c(N)n(Cc2ccco2)c2nc3ccccc3nc12,–,–,–,–,–,–,–,–,–,-1.25% (inactive),0.175% (inactive),-6.16% (inactive),83.3% (inactive),1.18% (inactive),74% (inactive)
CN1CCN(C(=O)COc2ccc(-c3nc4ccccc4s3)cc2)CC1,–,–,–,–,–,–,–,–,–,-5.45% (inactive),10.8% (inactive),-4.38% (inactive),66.1% (inactive),2.09% (inactive),–
Cc1cccc(-n2c(O)c(C=NCCCN3CCOCC3)c(=O)[nH]c2=O)c1C,2% (inactive),–,100% (inactive),105% (inactive),14.8% (inactive),90.7,105,0.8% (inactive),-2.7% (inactive),–,–,–,–,–,–
CCC(C(=O)N1CCC2(CC1)OCCO2)c1ccccc1 (stereo unspecified),0% (inactive),–,102% (inactive),93% (inactive),13.2% (inactive),79.8,93,-6.4% (inactive),1.43% (inactive),–,–,–,–,–,–
COc1ccccc1CN1CCN(C(=O)Cc2ccccc2)CC1,1% (inactive),97% (inactive),101% (inactive),99.6% (inactive),3.51% (inactive),96.1,99.6,-4.8% (inactive),-4.36% (inactive),–,–,–,–,–,–
